Among the data in PubChem BioAssay (EPA / NIEHS) are outcome and AC50 values, retold here.

Read-out in assay [1]: Interleukin-1 alpha (IL1a), IL1A (gene 3552)
Put plainly: BSK_LPS_IL1a: BioMAP Diversity Plus: LPS Assay for Interleukin-1 alpha (IL1a) Biomarker Activity (AID 2283080). The conditions noted are these: primary human HUVEC with PBMC; actives raise or lower the signal. The gist of the method: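 Measured: IL-1 alpha via ELISA at 24 h in LPS-activated human umbilical vein endothelium–PBMC co-culture. Baseline: DMSO, bidirectional fitting.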

Read-out in assay [2]: Monocyte Chemoattractant Protein-1 (MCP1), CCL2 (gene 6347)
Put plainly: BSK_LPS_MCP1: BioMAP Diversity Plus: LPS Assay for Monocyte Chemoattractant Protein-1 (MCP1) Biomarker Activity (AID 2283081). The conditions noted are these: primary human HUVEC with PBMC; actives raise or lower the signal. In outline:
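LPS-stimulated HUVEC/PBMC co-culture; chemical, 24 h; MCP-1 by ELISA; bidirectional fit vs DMSO; cytotoxicity via SRB (0.1% stain, 10% TCA fix, 560 nm) in parallel wells.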

Assay [3] is described as follows: BSK_LPS_PGE2: BioMAP Diversity Plus: LPS Assay for Prostaglandin E2 (PGE2) Biomarker Activity (AID 2283082). The note with it: primary human HUVEC with PBMC; actives raise or lower the signal. In outline: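 Endpoint derived from bidirectional curve fitting versus DMSO of ELISA-measured PGE2 in LPS-stimulated human primary vascular co-culture (HUVEC with PBMC) harvested at 24 h.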

Read-out in assay [4]: Macrophage colony-stimulating factor (MCSF), CSF1 (gene 1435)
Kind of assay: BSK_LPS_MCSF: BioMAP Diversity Plus: LPS Assay for Macrophage colony-stimulating factor (MCSF) Biomarker Activity (AID 2283083). The conditions noted are these: primary human HUVEC with PBMC; actives raise or lower the signal. The gist of the method:
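Compound is added to a human vascular primary co-culture of umbilical vein endothelium and blood mononuclear cells. After 24 h, M-CSF is quantified by ELISA. Signal changes are fitted in both directions against DMSO.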

Read-out in assay [5]: Tissue Factor, F3 (gene 2152)
Kind of assay: BSK_LPS_TissueFactor: BioMAP Diversity Plus: LPS Assay for Tissue Factor Biomarker Activity (AID 2283084). The conditions noted are these: primary human HUVEC with PBMC; actives raise or lower the signal. In outline:
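In this co-culture system of umbilical vein endothelium with PBMC, stimulated with LPS, cell-surface CD142 is detected by ELISA at 24 h. Endpoint values derive from bidirectional fitting, DMSO serving as baseline.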

Read-out in assay [6]: Tumor necrosis factor (Homo sapiens) (UniProt P01375)
Put plainly: BSK_LPS_TNFa: BioMAP Diversity Plus: LPS Assay for Tumour Necrosis Factor alpha (TNFa) Biomarker Activity (AID 2283085). The conditions noted are these: primary human HUVEC with PBMC; actives raise or lower the signal. In outline: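 Primary human vascular co-culture of HUVEC and PBMC; TNFa ELISA 24 h after treatment, analysed as increase or decrease relative to DMSO control.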

Read-out in assay [7]: Vascular cell adhesion molecule 1 (VCAM1), VCAM1 (gene 7412)
Kind of assay: BSK_LPS_VCAM1: BioMAP Diversity Plus: LPS Assay for Vascular cell adhesion molecule 1 (VCAM1) Biomarker Activity (AID 2283086). The note with it: primary human HUVEC with PBMC; actives raise or lower the signal. The gist of the method: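 Primary human vascular co-culture (umbilical vein endothelium plus PBMC) stimulated with LPS received chemical; 24 h later VCAM-1 was read by ELISA. Overt cytotoxicity was assessed by sulforhodamine B staining of parallel cultures at the same time point.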

Read-out in another assay: CD38, CD38 (gene 952)
Put plainly: BSK_SAg_CD38: BioMAP Diversity Plus: SAg Assay for CD38 Biomarker Activity (AID 2283087). The note with it: primary human HUVEC with PBMC; actives raise or lower the signal. The gist of the method: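 Fluorescence ELISA of cell-surface CD38 served as the read-out, with either increase or decrease fitted against DMSO controls. Cells were a human umbilical vein endothelium plus PBMC co-culture under SEB/TSST-1 stimulation, measured 24 h after dosing.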

Read-out in a further assay: CD40, CD40 (gene 958)
Put plainly: BSK_SAg_CD40: BioMAP Diversity Plus: SAg Assay for CD40 Biomarker Activity (AID 2283088). The note with it: primary human HUVEC with PBMC; actives raise or lower the signal. In outline:
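Fluorescence ELISA read-out of CD40 from umbilical vein endothelium plus peripheral blood mononuclear cells, sampled 24 h after dosing. Values come from bidirectional curve fitting with DMSO as baseline.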

Read-out in the next assay: CD69, CD69 (gene 969)
Kind of assay: BSK_SAg_CD69: BioMAP Diversity Plus: SAg Assay for CD69 Biomarker Activity (AID 2283089).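 For AC50: cell surface CD69 protein quantified by ELISA with fluorescence detection.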 The conditions noted are these: primary human HUVEC with PBMC; actives raise or lower the signal. In outline: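 HUVEC co-cultured with PBMC were dosed with chemical, and CD69 was measured by ELISA with fluorescence read-out 24 h later. Bidirectional curve fitting used DMSO as negative control and activity baseline.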

Read-out in assay [8]: Monocyte Chemoattractant Protein-1 (MCP1), CCL2 (gene 6347)
Put plainly: BSK_SAg_MCP1: BioMAP Diversity Plus: SAg Assay for Monocyte Chemoattractant Protein-1 (MCP1) Biomarker Activity (AID 2283090). The conditions noted are these: primary human HUVEC with PBMC; actives raise or lower the signal. In outline:
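MCP-1 levels in the endothelial–PBMC SAg co-culture were quantified by ELISA at 24 h post-dosing; both increases and decreases versus DMSO scored. Cytotoxicity monitored by SRB total protein in parallel cultures.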

Read-out in assay [9]: E-selectin (Homo sapiens) (UniProt P16581)
Kind of assay: BSK_SAg_Eselectin: BioMAP Diversity Plus: SAg Assay for Eselectin Biomarker Activity (AID 2283091). The note with it: primary human HUVEC with PBMC; actives raise or lower the signal. The gist of the method: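 Primary human endothelial cells and peripheral blood mononuclear cells were co-cultured and exposed to chemical for 24 hours. E-selectin levels were then quantified by ELISA, with bidirectional curve fitting normalised to DMSO controls.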

Read-out in assay [10]: Monokine induced gamma interferon (MIG), CXCL9 (gene 4283)
Put plainly: BSK_SAg_MIG: BioMAP Diversity Plus: SAg Assay for Monokine induced gamma interferon (MIG) Biomarker Activity (AID 2283092). The conditions noted are these: primary human HUVEC with PBMC; actives raise or lower the signal. The gist of the method: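 HUVEC plus human PBMC co-culture, chemicals dosed and MIG (CXCL9) quantified by ELISA at 24 h. Bidirectional curve fitting against DMSO as negative control and baseline, so both gain and loss of signal count as activity.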

A short description of assay [11]: BSK_SAg_PBMCCytotoxicity: PBMC Cytotoxicity Assessment in the BioMAP Diversity Plus: SAg Assay (AID 2283093).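 For AC50: PBMC superantigen activated with SEB plus TSST-1 one hour after compound addition.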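 Note: PBMC viability measured as Alamar Blue reduction fluorescence at 546/580 nm; fitted both ways against DMSO so a hit may be loss or gain of signal.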 The conditions noted are these: primary human HUVEC with PBMC. In outline:
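Compound added to 75,000 PBMC/well for 1 h; SEB and TSST-1 then added at 20 ng/mL final each; 90 h incubation; Alamar Blue 6 h; read 546/580 nm ex/em. Activity fitted bidirectionally relative to DMSO baseline.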

Read-out in assay [12]: Interleukin-8 (IL8), CXCL8 (gene 3576)
Put plainly: BSK_SAg_IL8: BioMAP Diversity Plus: SAg Assay for Interleukin-8 (IL8) Biomarker Activity (AID 2283094). The conditions noted are these: primary human HUVEC with PBMC; actives raise or lower the signal. The gist of the method:
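In this co-culture of human umbilical vein endothelium with peripheral blood mononuclear cells, IL-8 is assayed by ELISA at 24 h. DMSO serves as baseline for bidirectional curve fitting.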

The nature of assay [13]: BSK_SAg_Proliferation: Cell Proliferation Assessment in the BioMAP Diversity Plus: SAg Assay (AID 2283095).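 Note: relative cell number as total protein by SRB absorbance in sub-confluent culture.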 The conditions noted are these: primary human HUVEC with PBMC. In outline:
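Readout is SRB-stained protein (560 nm) in a primary human HUVEC and PBMC co-culture; sub-confluent cultures are read at 96 h. Activity is fitted bidirectionally using DMSO as baseline.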

Assay [14] can be described thus: BSK_SAg_SRB: Viability Assessment in the BioMAP Diversity Plus: SAg Assay (AID 2283096).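 Note: cells read one day after compound addition; hits may be either gain or loss of signal compared with DMSO.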 The conditions noted are these: primary human HUVEC with PBMC. In outline:
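Total protein by sulforhodamine B staining, 24 h after dosing, in HUVEC–PBMC co-culture; DMSO-referenced bidirectional fitting.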

Assay [15] addresses human CYP19A1, CYP19A1 (gene 1588) (UniProt P11511). Kind of assay: NVS_ADME_hCYP19A1: NovaScreen (NVS) CYP450-related Enzyme Activity (ADME) Assay for human CYP19A1 (AID 2283098; active = hit-call score of the fitted dose curve at least 0.9, where 1 is the maximum). In outline: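 Biochem, cell-free; recombinant enzyme + specific substrate; fluorescence intensity at 0.5 h post-dose; 10 uM duplicate primary, conc. series for actives; acetonitrile = negative control/baseline; positive and negative controls on every plate.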

Inconclusive results are not listed. Some compounds were tested as several samples or in several runs, with calls that do not always agree. The source made the active and inactive calls. Rule for the calls, unless noted: active = hit-call score of the fitted dose curve at least 0.9, where 1 is the maximum; inactive = score below 0.9.

Sequence of E-selectin (Homo sapiens) (P16581 whole entry, looked up): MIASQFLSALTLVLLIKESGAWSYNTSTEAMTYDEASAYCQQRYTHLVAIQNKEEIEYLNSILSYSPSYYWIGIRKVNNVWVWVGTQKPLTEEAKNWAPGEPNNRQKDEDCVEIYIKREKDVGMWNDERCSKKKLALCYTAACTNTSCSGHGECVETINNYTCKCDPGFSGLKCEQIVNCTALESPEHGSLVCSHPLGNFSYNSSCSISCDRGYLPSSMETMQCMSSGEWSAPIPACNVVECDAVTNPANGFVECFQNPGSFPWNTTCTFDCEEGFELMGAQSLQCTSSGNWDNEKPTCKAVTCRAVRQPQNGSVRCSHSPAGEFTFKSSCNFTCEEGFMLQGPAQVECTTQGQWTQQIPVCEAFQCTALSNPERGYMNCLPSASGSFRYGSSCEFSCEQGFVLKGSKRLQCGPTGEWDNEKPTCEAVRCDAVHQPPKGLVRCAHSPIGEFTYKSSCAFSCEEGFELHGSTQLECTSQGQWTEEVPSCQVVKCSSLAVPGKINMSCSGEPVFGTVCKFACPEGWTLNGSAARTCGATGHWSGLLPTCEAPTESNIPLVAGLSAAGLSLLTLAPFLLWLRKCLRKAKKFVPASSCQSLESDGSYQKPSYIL
Sequence of human CYP19A1, CYP19A1 (gene 1588) (P11511 whole entry, looked up): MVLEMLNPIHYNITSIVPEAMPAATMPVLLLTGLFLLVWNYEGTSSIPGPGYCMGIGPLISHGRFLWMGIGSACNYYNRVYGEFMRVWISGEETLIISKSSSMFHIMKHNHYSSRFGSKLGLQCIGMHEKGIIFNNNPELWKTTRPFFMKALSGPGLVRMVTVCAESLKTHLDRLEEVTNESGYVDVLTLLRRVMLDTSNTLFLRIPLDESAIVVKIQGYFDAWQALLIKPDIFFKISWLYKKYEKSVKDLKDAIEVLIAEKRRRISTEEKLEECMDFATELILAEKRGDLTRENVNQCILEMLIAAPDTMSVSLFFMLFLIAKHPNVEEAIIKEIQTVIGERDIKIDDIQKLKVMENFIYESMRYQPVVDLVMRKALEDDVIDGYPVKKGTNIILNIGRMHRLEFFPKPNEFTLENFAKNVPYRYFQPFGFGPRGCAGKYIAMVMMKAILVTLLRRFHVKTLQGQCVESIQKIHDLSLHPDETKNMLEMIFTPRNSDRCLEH
Sequence of Tumor necrosis factor (Homo sapiens) (P01375 whole entry, looked up): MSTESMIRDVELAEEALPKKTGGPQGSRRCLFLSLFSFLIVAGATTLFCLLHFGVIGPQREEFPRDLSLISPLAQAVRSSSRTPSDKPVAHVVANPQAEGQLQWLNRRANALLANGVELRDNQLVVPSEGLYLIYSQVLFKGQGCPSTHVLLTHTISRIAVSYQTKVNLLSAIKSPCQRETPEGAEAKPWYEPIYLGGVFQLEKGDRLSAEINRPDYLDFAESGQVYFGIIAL

As for `CCSC(=O)N1CCCCCC1`, the result in assay [1], in [2], in assay [3], in assay [4], in assay [5] and in assay [6] was inactive. Further, the outcome in assay [7] is “inactive”; with CD38, CD38 (gene 952), “inactive”; in the assay with CD40, CD40 (gene 958) it was “inactive”; with CD69, CD69 (gene 969), “inactive”; in assay [8] it was “inactive”; in assay [9], “inactive”. Moreover, the outcome in assay [10], in assay [11], in assay [12], in assay [13] and in assay [14] was inactive.
What is called AC50 is the midpoint of the concentration-response curve, whichever way the signal moves. With `COCC(C)N(C(=O)CCl)c1c(C)csc1C` (centres undefined), the outcome in [1], in assay [3], in assay [4], in assay [5], in assay [6] and in [7] was inactive. Also, the outcome is “inactive” with CD38, CD38 (gene 952); “inactive” with CD40, CD40 (gene 958); “inactive” in the assay with CD69, CD69 (gene 969); “inactive” in assay [8]; “inactive” in [10]; “inactive” in assay [11]. In addition, the result in [12], in assay [13] and in [14] was inactive. Moreover, the results for the half-maximal activity concentration (AC50) in assay [7] and in assay [9] were 3.97 µM (active) and 10.7 µM (active), respectively.
In the case of `C=C(C)CN(CC)c1c([N+](=O)[O-])cc(C(F)(F)F)cc1[N+](=O)[O-]`, the outcome in assay [1] was “inactive”; in assay [2], “inactive”; in [3], “inactive”; in assay [4], “inactive”; in [5] it was “inactive”; with CD40, CD40 (gene 958) it was “inactive”. In addition, the outcome was “inactive” with CD69, CD69 (gene 969); “inactive” in assay [8]; “inactive” in [10]; “inactive” in assay [12]. For the same molecule, the half-maximal activity concentration (AC50) was 5.11 µM (active) in [6]; 20 µM (active) in assay [7]; 33.7 µM (active) with CD38, CD38 (gene 952); 33.7 µM (active) in assay [9]; 30.8 µM (active) in assay [11]; 28.8 µM (active) in assay [13]. Also, in assay [14], the half-maximal activity concentration (AC50) is 15.2 µM (active).
As for `Cc1c(COC(=O)[C@@H]2[C@H](/C=C(\Cl)C(F)(F)F)C2(C)C)cccc1-c1ccccc1`, the outcome in assay [1] is “inactive”; in assay [2] it was “inactive”; in assay [5], “inactive”; in assay [6], “inactive”; in assay [7], “inactive”; with CD38, CD38 (gene 952), “inactive”. The result in assay [8], in [10], in [11] and in assay [15] was inactive. Further, the AC50 was 4.57 µM (active) in assay [3]; 3.53 µM (active) in assay [4]; 16.5 µM (active) in the assay with CD40, CD40 (gene 958); 5.92 µM (active) in the assay with CD69, CD69 (gene 969); 10.3 µM (active) in assay [9]; 9.35 µM (active) in [12]. Moreover, the concentration at half-maximal activity (AC50) in assay [13] is 14.1 µM (active); in assay [14], 9.26 µM (active).
In the case of `O=C1C2CC=CCC2C(=O)N1SC(Cl)(Cl)Cl` (centres undefined), the outcome in [1] was “inactive”; in assay [2], “inactive”; in assay [3], “inactive”; with CD40, CD40 (gene 958), “inactive”; with CD69, CD69 (gene 969), “inactive”; in assay [10], “inactive”. The outcome in assay [14] and in [15] was inactive. Moreover, the AC50 in assay [4] is 29 µM (active); in assay [5] it was 31.4 µM (active); in assay [6] it was 36.6 µM (active); in assay [7], 14.3 µM (active); in the assay with CD38, CD38 (gene 952) it was 30.5 µM (active); in assay [9], 26.2 µM (active). Moreover, the AC50 is 32.6 µM (active) in assay [11], 25.3 µM (active) in assay [12] and 28.7 µM (active) in assay [13].
For `CC1(C)C(C=C(Cl)Cl)C1C(=O)OC(C#N)c1cccc(Oc2ccccc2)c1` (centres undefined), the outcome in assay [1] was “inactive”; in assay [2], “inactive”; in [4], “inactive”; in assay [5], “inactive”; in assay [7] it was “inactive”; with CD38, CD38 (gene 952), “inactive”. In addition, the outcome is “inactive” with CD40, CD40 (gene 958); “inactive” with CD69, CD69 (gene 969); “inactive” in assay [8]; “inactive” in assay [9]; “inactive” in assay [10]; “inactive” in [11]. Besides, the outcome in assay [12] and in [15] was inactive. In addition, the AC50 in assay [3] was 4.89 µM (active); in assay [6] it was 0.838 µM (active); in assay [13], 29.4 µM (active); in assay [14], 6.38 µM (active).
